PubChem BioAssay (NCI)
Compounds without any hit were thinned out: in the full panel of roughly 83,000, 20% have a hit.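 Each cell line was grown in a 96-well plate and treated with one concentration of compound for 48 hours. Values below 10 were considered active.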 Activity calls are given as the source filed them.

What was measured:
Assay in all cases: NCI-60 one-dose screen, 48 h (100 = growth as untreated, 0 = no growth, -100 = all killed)
Details in all cases: 10 µM unless noted
NCI-H23 lung = system: NCI-H23 lung
NCI-H226 lung = system: NCI-H226 lung
NCI-H322M lung = system: NCI-H322M lung
HOP-62 NSCLC = system: HOP-62 NSCLC
NCI-H460 lung = system: NCI-H460 lung
HOP-92 NSCLC = system: HOP-92 NSCLC
NCI-H522 lung = system: NCI-H522 lung
A549/ATCC NSCLC = system: A549/ATCC NSCLC
786-0 renal = system: 786-0 renal
COLO 205 colon = system: COLO 205 colon

Measured: growth

O=C1CCCCC=C1C[N+](=O)[O-]
active: NCI-H522 lung -12.3%
inactive: NCI-H23 lung 91.5% | NCI-H226 lung 86.3% | NCI-H322M lung 105% | HOP-62 NSCLC 107% | NCI-H460 lung 102% | HOP-92 NSCLC 90% | A549/ATCC NSCLC 121% | 786-0 renal 102% | COLO 205 colon 43%

COc1cc(/C=C2\CCCC3=C2N=C2SC(C)=NN2C3c2cc(OC)c(OC)c(OC)c2)cc(OC)c1OC (stereo not given)
active: HOP-62 NSCLC -0.72% | NCI-H460 lung -13.9%
inactive: NCI-H23 lung 23.2% | NCI-H226 lung 27.7% | NCI-H322M lung 28.5% | HOP-92 NSCLC 91.9% | NCI-H522 lung 81% | A549/ATCC NSCLC 39.9% | 786-0 renal 34.5% | COLO 205 colon 19.2%

N#Cc1ncc(-c2ccc(F)c(F)c2F)c(NC2CCCCCC2)n1
inactive: NCI-H23 lung 88.1% | NCI-H226 lung 93.8% | NCI-H322M lung 85.7% | HOP-62 NSCLC 82.3% | NCI-H460 lung 98.9% | HOP-92 NSCLC 65.1% | NCI-H522 lung 72% | A549/ATCC NSCLC 89.3% | 786-0 renal 87.1% | COLO 205 colon 99.8%

O=C1c2ccccc2C(=O)c2c(N=Nc3sc(=O)[nH]c3S)cccc21
inactive: NCI-H23 lung 96.3% | NCI-H226 lung 110% | NCI-H322M lung 99% | HOP-62 NSCLC 99.3% | NCI-H460 lung 95.9% | HOP-92 NSCLC 92.9% | NCI-H522 lung 83.1% | A549/ATCC NSCLC 98.1% | 786-0 renal 107% | COLO 205 colon 98.9%

COc1ccc(-c2nc3sccn3c2-c2ccnc(NCCCNS(=O)(=O)c3ccc(C)cc3)n2)cc1
inactive: NCI-H23 lung 26.6% | NCI-H226 lung 13.7% | NCI-H322M lung 65% | HOP-62 NSCLC 86.5% | NCI-H460 lung 40% | HOP-92 NSCLC 67.5% | NCI-H522 lung 21.4% | A549/ATCC NSCLC 38.8% | 786-0 renal 43.6% | COLO 205 colon 11.5%

O=c1c2cccc3c(Nc4ccc(F)cc4)ccc(c32)c2nc3ccccc3n12
inactive: NCI-H23 lung 83.8% | NCI-H226 lung 92.7% | NCI-H322M lung 67.8% | HOP-62 NSCLC 87.5% | NCI-H460 lung 77.9% | HOP-92 NSCLC 53.2% | NCI-H522 lung 82% | A549/ATCC NSCLC 96.1% | 786-0 renal 97.5% | COLO 205 colon 84.5%

CN1C(=O)[C@H]2c3c1cccc3[C@@]13NC(=O)O[C@H]1[C@H](CCC3(C)C)C2(C)C
inactive: NCI-H23 lung 103% | NCI-H226 lung 95.2% | NCI-H322M lung 108% | HOP-62 NSCLC 96% | NCI-H460 lung 105% | HOP-92 NSCLC 81.9% | NCI-H522 lung 92.6% | A549/ATCC NSCLC 93.7% | 786-0 renal 96.6% | COLO 205 colon 107%

COc1cc2nc(N3CCC[C@@H](NC4=CC(=O)c5ccccc5C4=O)C3)nc(N)c2cc1OC
inactive: NCI-H23 lung 87.2% | NCI-H226 lung 113% | HOP-62 NSCLC 94.5% | HOP-92 NSCLC 84.8% | NCI-H522 lung 94.3% | 786-0 renal 94.7%
active: NCI-H322M lung -65.3% | NCI-H460 lung -72.9% | A549/ATCC NSCLC -74.6% | COLO 205 colon -71.8%

Nc1nc(N)c2nc(CNc3ccc(C(=O)CC(CCC(=O)O)C(=O)O)cc3)cnc2n1 (stereo not given)
active: HOP-92 NSCLC -3.77% | NCI-H522 lung -9.57% | A549/ATCC NSCLC 2.47%
inactive: NCI-H23 lung 31.4% | NCI-H226 lung 38.2% | NCI-H322M lung 47.5% | HOP-62 NSCLC 39.8% | NCI-H460 lung 19.8% | 786-0 renal 20.9% | COLO 205 colon 66%

COc1ccc(OC)c(-c2ccc(-c3ccccc3N)c3[nH]c4ccccc4c23)c1
inactive: NCI-H23 lung 74.5% | NCI-H226 lung 75.2% | NCI-H322M lung 90.1% | HOP-62 NSCLC 80.9% | NCI-H460 lung 92.3% | HOP-92 NSCLC 80.8% | NCI-H522 lung 56.9% | A549/ATCC NSCLC 68.7% | 786-0 renal 83.6% | COLO 205 colon 87.5%

COc1ccc(/C=C(\C#N)c2ccc([N+](=O)[O-])cc2)c2ccccc12
inactive: NCI-H23 lung 65.3% | NCI-H226 lung 16.1% | NCI-H322M lung 51.6% | HOP-62 NSCLC 27.1% | NCI-H460 lung 64.6% | HOP-92 NSCLC 50.1% | NCI-H522 lung 34% | A549/ATCC NSCLC 48.7% | 786-0 renal 34.5% | COLO 205 colon 81.4%

Clc1nc(Cl)c2ncn(C/C=C/Cn3cnc4c(Cl)nc(Cl)nc43)c2n1
active: HOP-92 NSCLC -13.3%
inactive: NCI-H23 lung 94.7% | NCI-H226 lung 94.2% | NCI-H322M lung 94.6% | HOP-62 NSCLC 94.3% | NCI-H460 lung 84.5% | NCI-H522 lung 27.7% | A549/ATCC NSCLC 71.6% | 786-0 renal 93.2% | COLO 205 colon 63.3%

O=C(CN1CCOCC1)Nc1ccc(-c2nc3ccccc3s2)cc1
inactive: NCI-H23 lung 99.5% | NCI-H226 lung 95% | NCI-H322M lung 100% | HOP-62 NSCLC 106% | NCI-H460 lung 99.7% | HOP-92 NSCLC 83.3% | NCI-H522 lung 94.5% | A549/ATCC NSCLC 93.8% | 786-0 renal 101% | COLO 205 colon 115%

CCCCCCCCCCCCOB(OCCCCCCCCCCCC)OCCCCCCCCCCCC
inactive: NCI-H23 lung 88.3% | NCI-H226 lung 99.3% | NCI-H322M lung 101% | HOP-62 NSCLC 94.5% | NCI-H460 lung 109% | HOP-92 NSCLC 101% | NCI-H522 lung 95.2% | A549/ATCC NSCLC 97.8% | 786-0 renal 120% | COLO 205 colon 98.2%

Cc1ccc(Cn2c(-c3cccs3)nc3ccccc32)cc1
inactive: NCI-H23 lung 96.2% | NCI-H226 lung 77.3% | NCI-H322M lung 92% | HOP-62 NSCLC 105% | NCI-H460 lung 88% | HOP-92 NSCLC 72.5% | NCI-H522 lung 85.1% | A549/ATCC NSCLC 74.2% | 786-0 renal 99% | COLO 205 colon 110%

O=c1[nH]c2ccccc2cc1-c1nnc(Cc2ccccc2)o1
inactive: NCI-H23 lung 74.7% | NCI-H226 lung 85.3% | NCI-H322M lung 92.3% | HOP-62 NSCLC 82.6% | NCI-H460 lung 92.2% | HOP-92 NSCLC 76.2% | NCI-H522 lung 71.2% | A549/ATCC NSCLC 83.3% | 786-0 renal 58.3% | COLO 205 colon 64.4%

CCOP(=O)(CCN1CCN(CCCCCOc2cc3c(cc2OC)C(=O)N2CCC[C@H]2C=N3)CC1)OCC
active: HOP-92 NSCLC -47.9%
inactive: NCI-H23 lung 104% | NCI-H226 lung 114% | NCI-H322M lung 140% | HOP-62 NSCLC 109% | NCI-H460 lung 75.5% | NCI-H522 lung 62.7% | A549/ATCC NSCLC 93.9% | 786-0 renal 99.1% | COLO 205 colon 71.4%

COc1ccc(/C=C2\C(=O)N(C(=O)c3csc(NC(C)=O)n3)N=C2C)cc1
inactive: NCI-H23 lung 102% | NCI-H226 lung 104% | NCI-H322M lung 96.7% | HOP-62 NSCLC 100% | NCI-H460 lung 105% | HOP-92 NSCLC 99.8% | NCI-H522 lung 85.2% | A549/ATCC NSCLC 97.3% | 786-0 renal 100% | COLO 205 colon 99.3%

O=C(Nc1ccc(OCc2nnc(-c3ccc(Cl)cc3)o2)c(F)c1)Nc1ccc(Cl)c(Cl)c1
inactive: NCI-H23 lung 47.3% | NCI-H226 lung 78.7% | NCI-H322M lung 54.7% | HOP-62 NSCLC 47.5% | NCI-H460 lung 29.2% | HOP-92 NSCLC 59% | NCI-H522 lung 40.4% | A549/ATCC NSCLC 32.2% | 786-0 renal 90% | COLO 205 colon 70.3%

COc1cccc(-n2cc(-c3nc(Cl)c4ccccc4n3)nn2)c1
inactive: NCI-H23 lung 100% | NCI-H226 lung 111% | NCI-H322M lung 102% | HOP-62 NSCLC 125% | NCI-H460 lung 107% | HOP-92 NSCLC 101% | NCI-H522 lung 83.2% | A549/ATCC NSCLC 92.7% | 786-0 renal 97.8% | COLO 205 colon 98.8%

CC(C)C[C@H](NC(=O)[C@H](Cc1ccccc1)n1ccc(N2CCCCC2)cc1=O)B(O)O
active: NCI-H226 lung -68.7% | HOP-92 NSCLC -10.1% | NCI-H522 lung -7.97%
inactive: NCI-H23 lung 19.7% | NCI-H322M lung 70.7% | HOP-62 NSCLC 13.1% | NCI-H460 lung 34.7% | A549/ATCC NSCLC 19% | 786-0 renal 28% | COLO 205 colon 28.9%

O=Nc1c(-c2c(O)[nH]c3ccc([N+](=O)[O-])cc23)[nH]c2ccc(O)cc12
inactive: A549/ATCC NSCLC 10.6% | COLO 205 colon 65.8%
active: NCI-H23 lung 3.19% | NCI-H226 lung -4.7% | NCI-H322M lung 7.21% | HOP-62 NSCLC -9.77% | NCI-H460 lung -28.5% | HOP-92 NSCLC -3.1% | NCI-H522 lung -79.1% | 786-0 renal 4.21%

C=CCOc1ccc(/C(O)=C2\C(=O)C(=O)N(c3nccs3)C2c2ccccc2F)cc1 (stereo not given)
inactive: NCI-H23 lung 119% | NCI-H226 lung 102% | NCI-H322M lung 80% | HOP-62 NSCLC 92.3% | NCI-H460 lung 94.4% | HOP-92 NSCLC 106% | NCI-H522 lung 100% | A549/ATCC NSCLC 95.4% | 786-0 renal 95.5% | COLO 205 colon 104%

CC/C=C\C[C@H](O)C/C=C1/C(=O)C(Cl)=C[C@@H]1C/C=C\CCCC(=O)OC
inactive: NCI-H322M lung 31.8%
active: NCI-H23 lung -43.8% | NCI-H226 lung -10.9% | HOP-62 NSCLC -27.1% | NCI-H460 lung -31.6% | HOP-92 NSCLC -31.3% | NCI-H522 lung -67.1% | A549/ATCC NSCLC 4.38% | 786-0 renal -40.8% | COLO 205 colon -61.6%

CCSc1nnc(Nc2ccc(C(C)C)cc2)s1
inactive: NCI-H23 lung 79.3% | NCI-H226 lung 75% | NCI-H322M lung 97.6% | HOP-62 NSCLC 91.5% | NCI-H460 lung 97.5% | HOP-92 NSCLC 92.7% | NCI-H522 lung 87.2% | A549/ATCC NSCLC 86.5% | 786-0 renal 86% | COLO 205 colon 86.9%

COc1cc2c(cc1OC)C1(C)N(CC2)C(=O)OC1(C)C (stereo not given)
inactive: NCI-H23 lung 110% | NCI-H226 lung 92.8% | NCI-H322M lung 101% | HOP-62 NSCLC 111% | NCI-H460 lung 101% | HOP-92 NSCLC 101% | NCI-H522 lung 100% | A549/ATCC NSCLC 102% | 786-0 renal 102% | COLO 205 colon 120%

CSc1ccccc1C#C/C=C\C#Cc1ccccc1N1CCCCC1=O
inactive: NCI-H23 lung 103% | NCI-H226 lung 91.2% | NCI-H322M lung 110% | HOP-62 NSCLC 88.2% | NCI-H460 lung 93.3% | HOP-92 NSCLC 63.8% | NCI-H522 lung 99.7% | A549/ATCC NSCLC 48.6% | 786-0 renal 106% | COLO 205 colon 108%
